Bioassay records from PubChem BioAssay.
NIH3T3 tox = NIH 3T3 cell cytotoxicity; NIH 3T3 viability, CellTiter-Glo ATP luminescence, 48-72 h; Potency, µM (series often up to 96.7 µM), for the others: at the highest dose activity change, negative = cytotoxicity, usual class: inhibitors; 94,000 compounds, 4.3% hits; also: nearly all actives have a fitted effect of over 55% in size
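Cells were seeded at 400 per well, treated with pin-transferred compound, and kept 48 or 72 hr at 37 °C before CellTiter-Glo addition and luminescence imaging of cellular ATP.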
NPR1 antag = human Npr1 receptor antagonism | AID 1347048 | 76,000 compounds, 1.6% hits | Potency, µM (highest dose often 46.3 µM), for inactives: at the top dose activity change, negative = inhibition, usual class: inhibitors | HEK293 hNpr1 GloSensor cGMP, ANP-stimulated luminescence | P16066; calls by dose curve; also: nearly all actives have a fitted effect of over 60% in size
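Compound pre-incubated 30 min at room temperature on GloSensor-loaded HEK293 cells stably carrying hNpr1 and the pGS-40F cGMP biosensor. Stimulation uses hNppA at 0.1 nM final; luminescence is taken at baseline and 20 min post-agonist.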
FLuc inh = inhibitors of firefly (Photinus pyralis) luciferase | P08659 | purified P. pyralis luciferase, luminescence, biochemical | Potency, µM (series often up to 115 µM), usual class: inhibitors | 76,000 compounds, 2.5% hits | AID 1347043; also: nearly all actives have a fitted effect of over 65% in size
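Luminescence read by CCD imaging after purified firefly luciferase (10nM final) was added to substrate buffer holding 10uM D-luciferin and 10uM ATP, pH 7.5, pre-dosed with compound.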
HEK cytotox = kills HEK 293 cells; HEK 293 viability, ATP luminescence (CellTiter-Glo), 48-72 h; 94,000 compounds, 6.6% hits; Potency, µM (titrated, usually from 115 µM), inactives show top-dose activity change, negative = cytotoxicity, usual class: inhibitors; also: nearly all actives have a fitted effect of over 60% in size
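HEK 293 seeded at 250 cells/well receive compound via pintool. After 48 or 72 hr at 37 degree Celsius, 5% CO2 and 95% humidity, CellTiter-Glo is dispensed and luminescence read following 10 min at room temperature.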
Numbers without * were called inactive; i = inactive; ? = inconclusive; . = no result shown; ! = not confirmed by another sample; [ ] = remark or other dose. An excerpt weighted towards active compounds, which were near 11% of everything screened. Unless noted, calls follow the shape of the dose curve; as a rule, active = well fitted curve in the direction sought with a large enough effect; inconclusive = small, poorly fitted or top-dose-only effect, or another doubt; inactive = no such curve, though single readings can be large; an effect the other way counts as inactive or inconclusive. % is scaled to controls: 0 for no effect and ±100 for the full control effect; potency is read from the fitted curve at half-maximal effect.

SMILES | NIH3T3 tox | NPR1 antag | FLuc inh | HEK cytotox
CN(c1ccccc1)c1ccc2nnc(-c3cc(C(=O)NCc4cccnc4)ccn3)n2n1 | 25.1µM* | -0.5%[70.6 µM] | i | 100µM*
Cc1ccc(-c2cccc(CN3CCCC3C(=O)NCc3cccc(F)c3)c2)cc1Cl (centres undefined) | ? | . | . | 44.7µM*
O=C(c1ccncc1)N1CCCN(c2ccc3nnc(-c4ccccc4)n3n2)CC1 | -27.1% | . | . | -11.7%
Nc1nc(C2CC(N)C2)cc(N2CCN(C3CCCC3)C(=O)C2)n1 (centres undefined) | -0.6% | 0.8% | i | -2.6%
COc1ccccc1-c1ccc(CN2CCCCC2C(=O)NC2CCCC2)cc1 (centres undefined) | ? | . | . | 35.5µM*!
Cc1ccc(-c2cc(C(=O)NCCc3ccc(F)cc3)c3cnn(C)c3n2)c(C)c1 | ? | . | . | 39.8µM*
CC1(c2ccccc2)N(Cc2ccccc2)C(=O)OC12CCN(Cc1cccnc1)CC2 (centres undefined) | 100µM* | -11.7%[70.6 µM] | i | ?
COc1ccccc1C(=O)NCCn1ccn2nc(-c3ccc(C)c(C)c3)cc2c1=O | -26.8% | -4.3% | i | -25.8%
CCOc1ccccc1CN1CCC(CC2CC2)(NS(C)(=O)=O)CC1 | -33.1% | . | . | ?
O=C(NC1CC1)c1ccc2oc(-c3ccncc3Cl)nc2c1 | -24.7%[138 µM] | . | . | -34.6%[172 µM]
O=C(NC1CCN(c2ccnc3ccnn23)C1)c1ccc(Cl)cc1 (centres undefined) | ? | . | . | 10µM*
O=C1CC(c2noc(-c3ccco3)n2)CN1C1CCCCC1 (centres undefined) | -17.5% | -2.4% | i | -26.4%
CCOc1ccccc1NC(=O)N1CCCCCCN(C)C(=O)[C@H]2CCC[C@H]21 | ? | -8.0% | i | ?
CC1CCN(c2ccc(CNC(=O)C3CCCN(Cc4ccncc4)CCC(=O)NCC3)cc2)CC1 (centres undefined) | ? | 0.9% | i | ?
Cc1c(-c2ccccc2F)[nH]c2ccc(CNC(=O)CCN3CCCO3)cc12 | ? | -15.3% | 15.8µM* | ?
O=C(Nc1cccc(C(F)(F)F)c1)O[C@@H]1CO[C@H]2[C@@H]1OC[C@@H]2n1cc(-c2ccccn2)nn1 | ? | ? | i | 35.5µM*
O=C(NCCc1ccccc1)c1cn2cc(-c3ccc(C(F)(F)F)cc3)sc2n1 | -12.0% | . | . | -4.2%
CC(C)(C)C(=O)N1CCC2(CC1)CC(c1cccc(C(F)(F)F)c1)=NO2 | -26.0% | . | . | ?
O=C(NCc1cccc(Cl)c1)C1CCCN(Cc2cccc(-c3ccsc3)c2)C1 (centres undefined) | 39.8µM* | . | . | 31.6µM*
COCCn1ncc(N2CCC(C(=O)Nc3ccc(C)cc3)C2)cc1=O (centres undefined) | i | . | . | -3.0%
CCN1CCN(C(=O)c2ccc3nnc(-c4cccc(C(F)(F)F)c4)n3c2)CC1 | -7.3% | . | . | -3.3%
Cc1noc(C)c1-c1cc2c(c(-c3cnn(C)c3)c1)C(=O)N(C)C2 | ? | 0.7%[70.6 µM] | i | -41.6%[172 µM]
Cc1ccc(-c2noc([C@@H]3Cc4nc[nH]c4CN3CC3CCCCC3)n2)cc1 | 70.8µM* | 0.8%[70.6 µM] | ? | 63.1µM*
CC(C)(C)C(=O)N1CCC(C(=O)N2CCCC2c2nc3ccncc3[nH]2)CC1 (centres undefined) | -18.3% | . | . | -16.0%
COc1cccc(C(=O)N2CCC(n3cc(-c4nc(C)no4)nn3)C2)c1 (centres undefined) | -5.6% | -0.9% | i | -0.2%
COc1cccc(CN2C[C@@H](CO)[C@H](NC(=O)C3CC3)C2)n1 | -15.6% | 2.5% | i | -12.4%
COc1ccccc1-c1ccc2ncn(Cc3ccccc3)c(=O)c2n1 | 7.94µM* | 2.6%[70.6 µM] | i | ?
CCOc1ccc2c(n1)CCN(C(=O)c1ccc(C(C)C)cc1)C2 | ? | -2.9% | 31.6µM* | ?
COc1cccc(Nc2ncc3c(n2)C(C)(C(=O)NCC2CC2)CC3)c1 (centres undefined) | ? | -23.7%[70.6 µM] | i | 50.1µM*
O=C(Nc1ccc2c(c1)CN(Cc1ccccc1F)C(=O)CO2)c1ccc(Cl)cc1 | ? | -26.1% | ? | 39.8µM*
